From PubChem BioAssay (Tox21)
“And” between values parts separate entries of the source, which are not always exact repeats. Equal entries are not always repeated. Results filed as inconclusive are left out. The source made the active and inactive calls. Calls come from the whole dose curve; as a rule, active = well fitted inhibition curve with a large enough effect in the signal ratio in the repeat runs; inconclusive = weak or mixed curves, or effect the other way; inactive = flat fitted curve, though single readings scatter; the % refers to the signal ratio.

assay: qHTS assay for small molecule disruptors of the mitochondrial membrane potential (AID 720635); conditions: HepG2 mitochondrial membrane potential, Mito-MPS dye ratio; series mostly up to 83.2 µM; ratio activity, negative = MMP loss: at the top concentration
Text: U.S. Tox21 Program National Center for Advancing Translational Sciences [NCATS] NIH Chemical Genomics Center [NCGC] U.S. Environmental Protection Agency [EPA] National Institutes of Environmental Health Sciences [NIEHS] National Toxicology Program [NTP] U.S. Food and Drug Administration [FDA] Tox21 Assay Overview: Mitochondrial membrane potential (MMP), one of the parameters for mitochondrial function, is generated by mitochondrial electron transport chain that creates an electrochemical gradient by a series of redox reactions. This gradient drives the synthesis of ATP, a crucial molecule for various cellular processes. Measuring MMP in living cells is commonly used to assess the effect of chemicals on mitochondrial function. […] The dye accumulates in the mitochondria of healthy cells as aggregates, with red fluorescence. The mitochondrial potential collapses and the dye can no longer accumulate in the mitochondria and remains in the cytoplasm in monomers, with green fluorescence.
Tox21 Assay Protocol Summary: 2,000 HepG2 cells in 5 uL/well were dispensed into black, clear-bottom 1536-well plates using a Multidrop Combi (Thermo Scientific) dispenser. The assay plates were incubated overnight at 37C to allow cells to attach to the wells, followed by the transfer of 23 nL compound or DMSO vehicle by a pin tool (Kalypsys). The plates were incubated for 1 hr at 37C and 5% CO2, followed by the addition of 5 uL of 2X Mito-MPS dye (BD Biosciences) into each well using Flying Reagent Dispenser (Aurora Discovery) and then following 30 min incubation at 37C. Fluorescence intensity (490nm excitation and 535nm emission for monomers; and 540nm excitation and 590nm emissions for aggregates) was measured using an Envision plate reader.
% is set by controls: 0 for no effect and ±100 for the full control effect; potency is the fitted concentration of half-maximal effect.

Structure (SMILES)	ratio activity, negative = MMP loss	Potency
Cn1c(CCCC(=O)O)nc2cc(N(CCCl)CCCl)ccc21	-7.92% (inactive)	
CCC(=O)OC1(c2ccccc2)CCN(C)CC1	17.1% [at 95.3 µM] (inactive)	
CCSC(=O)Cl	19.9% [at 95.3 µM] (inactive)	
O=C(O)C(Br)(Br)Br	-12.7% (inactive)	
CCN[C@@H](C)Cc1cccc(C(F)(F)F)c1	24.4% (inactive)	
CCNc1nc(NCC)nc(SC)n1	-19.2% (inactive)	
CCC(C(N)=O)N1CCCC1=O (stereo not given)	-19.1% (inactive)	
CCN(CC)CCOC(=O)C(O)(c1ccccc1)c1ccccc1	-5.63% (inactive)	
ClC1=C(Cl)C2(Cl)C(CBr)CC1(Cl)C2(Cl)Cl (stereo not given)		27.3 µM (active)
NC(=O)OCCCc1ccccc1	22.1% (inactive)	
COc1cc(CCN)cc(OC)c1OC	15.8% [at 95.3 µM] (inactive)	
CCCC(C)(COC(N)=O)COC(N)=O	19.5% (inactive)	
CC(C)NCC(O)c1ccc([N+](=O)[O-])cc1 (stereo not given)	-22.3% (inactive)	
CC(C)(C1CCC(O)CC1)C1CCC(O)CC1 (stereo not given)		7.7 µM (active)
CCC1(CC)C(=O)C=CNC1=O	15% (inactive)	
O=C1CCCCC1Cl (stereo not given)	21.3% [at 95.3 µM] (inactive)	
O=C(Cl)C(Cl)(Cl)Cl	-12.9% [at 95.3 µM] (inactive)	
S=C=S	-12% (inactive)	
CC(C)(C)C(=O)C(Cl)Cl	13.1% (inactive)	
O=C/C=C/c1ccco1	21.2% (inactive)	

Structure (SMILES)	ratio activity, negative = MMP loss	Potency
Cl/C=C/CCl	-13.7% [at 95.3 µM] (inactive)	
Cc1ccc(-c2nc3ccc(C)cn3c2CC(=O)N(C)C)cc1	-8.32% (inactive)	
COc1ccc(CN2CCNCC2)c(OC)c1OC	-14% [at 39.1 µM] (inactive)	
CC(C)(O)C(Cl)(Cl)Cl	-10.1% (inactive)	
C=CC1(C)OC(=O)N(c2cc(Cl)cc(Cl)c2)C1=O (stereo not given)		54.5 µM (active)
C/C(=N\NC(=O)Nc1cc(F)cc(F)c1)c1ncccc1C(=O)O	-22.3% (inactive)	
CCCCCCCC(=O)Cl	-14.2% [at 95.3 µM] (inactive)	
CN(C)CCc1c[nH]c2cccc(OP(=O)(O)O)c12	3.98% (inactive)	
O=C1C2CC=CCC2C(=O)N1SC(Cl)(Cl)Cl (stereo not given)		8.41 µM (active) and 43.1 µM (active) and 8.49 µM (active)
CCCCS(=O)(=O)Cl	-10.5% (inactive)	
CCC1(c2ccccc2)C(=O)N(COC)C(=O)N(COC)C1=O	-10.7% (inactive)	
Cc1cc(OC(=O)N(C)C)nn1C(=O)N(C)C	9.65% (inactive)	
CCOC1Oc2ccc(OS(C)(=O)=O)cc2C1(C)C (stereo not given)	-24.9% (inactive)	
CC(C)[N+](C)(CCC(C(N)=O)(c1ccccc1)c1ccccc1)C(C)C	5.61% [at 39.1 µM] (inactive)	
CCCCOC(C)=O	-4.6% [at 95.3 µM] (inactive)	
O=C(Cl)/C=C/C(=O)Cl	15.7% [at 95.3 µM] (inactive)	
CCN(CCO)CCn1c(Cc2ccccc2)nc2c1c(=O)n(C)c(=O)n2C	11.8% (inactive)	
C[N+]1(C)CCCCC1	7.76% (inactive)	
CCOP(=S)(OCC)SCCl	-14.5% (inactive)	
O=P(O)(O)c1ccccc1	20.4% (inactive)	
